An excerpt weighted towards active compounds, which were near 2.9% of everything screened.
D3 ag: activates the human D3 dopamine receptor; D3R DiscoveRx beta-arrestin cells, luminescence, 90 min; max activation, %; hit rate 0.58% among 410,000; in the data active = max activation above about 30%
Target sequence (P35462 whole entry, looked up): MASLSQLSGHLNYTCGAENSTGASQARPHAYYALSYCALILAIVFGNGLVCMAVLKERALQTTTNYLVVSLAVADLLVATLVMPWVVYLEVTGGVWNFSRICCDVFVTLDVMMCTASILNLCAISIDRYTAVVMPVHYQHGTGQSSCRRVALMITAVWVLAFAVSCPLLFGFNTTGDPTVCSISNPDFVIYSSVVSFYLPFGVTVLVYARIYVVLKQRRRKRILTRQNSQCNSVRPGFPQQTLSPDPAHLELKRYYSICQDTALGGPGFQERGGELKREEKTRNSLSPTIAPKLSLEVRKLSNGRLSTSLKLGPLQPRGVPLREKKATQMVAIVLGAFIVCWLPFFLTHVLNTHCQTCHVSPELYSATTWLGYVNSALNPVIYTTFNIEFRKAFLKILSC
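Agonist-mode cell screen: cells plated at 1500/well and incubated overnight at 37 °C, then exposed to library compounds for 90 min at 37 °C. Detection reagent was added for 30–60 min at room temperature, and luminescence was read.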
Integrin act MD: activators of alpha7 integrin expression for muscular dystrophy. Potency, µM (top dose mostly 38.3 µM), actives largely listed as activators. AID 624291. alpha7betagal myoblasts, beta-gal FDG fluorescence, 48 h. hit rate 0.064% among 350,000; active = well fitted activation curve with a large enough effect; inconclusive = small, poorly fitted or top-dose-only effect; inactive = no such curve, though single readings can be large or run the other way; also: nearly all actives have a fitted effect of over 60% in size
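Alpha7betagal+/- myoblasts (passage 13) were plated 16-24 hr, then exposed to compounds (1:260 dilution of DMSO stock) for 48 hours at 37C. After MPER lysis, β-galactosidase reporter activity was read as FDG fluorescence (ex 480/em 540) after 30 minutes.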
D3 antag: antagonists of human D3 dopamine receptor | P35462 | D3R cells, DiscoveRx beta-arrestin luminescence, antagonist mode; active compounds read low | max response, negative = inhibition, % | hit rate 2.5% among 360,000; in the data active = max response below about -50%; inconclusive = no clear call, values can overlap the other calls
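Cells expressing the human receptor were seeded at 1500 cells/well, incubated overnight at 37 degrees C in 5% CO2, then exposed to library compounds with dopamine controls for 90 minutes at 37 degrees C before luminescent detection.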
Numbers stand for hits; n = inactive; u = inconclusive; x = not tested or not shown; ! = not active in a repeat; [ ] = remark or other dose.

SMILES	D3 ag	Integrin act MD	D3 antag
CCC1CCCCN1CC(=O)Nc1cc(C)c2c(=O)oc3ccccc3c2n1 (stereo not given)	n	x	x
COc1ccc(CN2CCN(S(=O)(=O)c3ccccc3)CC2)c(OC)c1	n	n	-69.5
COc1ccc(NC(=O)CN2CCc3ccccc3C2)cc1	n	n	-80
Cc1ccc(C(C[N+](=O)[O-])c2c(C)[nH]n(-c3ccccc3)c2=O)cc1 (stereo not given)	n	n	-63.5
CN(C)CCN1CCN(C2CN(Cc3cn(Cc4ccc(Cl)cc4)nn3)S(=O)(=O)C2)CC1 (stereo not given)	n	x	-50.6
COc1ccc(Cl)cc1N1C(=O)/C(=C\c2sccc2C)N=C1SCC(=O)NC1CC1	n	n	n
COc1ccc(CNC(=O)CN2C(=O)CSc3ccc(S(=O)(=O)N4CCCCC4)cc32)cc1	n	n	n
COc1ccc(C(C)=O)cc1COC(=O)c1ccc(OCc2c(C)noc2C)cc1	n	n	n
CC1(Oc2ccc(-n3ccnc3)cc2)CCN(Cc2cccn2-c2nccs2)C1 (stereo not given)	56	x	n
CCCNC(=O)c1cc(C2CCCCN2S(=O)(=O)c2ccc(OC)cc2)on1 (stereo not given)	n	x	n
CN1CCc2cccc3c2[C@H]1Cc1ccc(O)c(O)c1-3	76!	x	n
CSCC[C@H](NC(=O)c1ccc(Cl)c(S(=O)(=O)N2CCCC2)c1)c1nc2ccccc2[nH]1	n	n	-52
O=C(CC(NS(=O)(=O)c1ccc(Cl)cc1)c1ccco1)N1CCc2ccccc21 (stereo not given)	n	n	-69
Cc1oc(-c2cccs2)nc1CN1CCC(CO)(CCOc2ccccc2)CC1	n	n	-89
CCN(c1ccccc1)S(=O)(=O)c1ccc(C(=O)Nc2ccc(C)cn2)cc1	n	n	n
Cc1ccccc1C(=O)c1cccn1CC(=O)NCCCN1CC(C)CC(C)C1 (stereo not given)	n	n	n
COc1ccccc1NC(=O)CSc1nc(-c2ccc(C)cc2)nc2c1Cc1c(CO)cnc(C)c1O2	n	x	x
Cn1c(=O)c2c(nc(N/N=C/c3ccncc3)n2Cc2ccccc2)n(C)c1=O	n	n	n
CC(=O)OCCCNc1cc(SCc2ccco2)c2nonc2c1[N+](=O)[O-]	n	n	n
CC(=O)c1ccc(OC2(C)CCN(Cc3csc4ccccc34)C2)cc1 (stereo not given)	n	x	-53
O=C(CSc1ccc2c(c1)OCCO2)Nc1ccc2c(c1)OCO2	n	n	n
CCO[C@@H]1OC(C(=O)N2CCOCC2)=C[C@H](C2CC2)[C@H]1CCCO	n	n	n
COc1ccccc1NC(=O)COC(=O)C12CC3CC(CC(Cl)(C3)C1)C2	n	n	n
CC1=CC(=O)C=CC1=Nc1ccc(N(C)C)cc1	n	x	-51
O=C(NCCCN1CCOCC1)C(=O)N/N=C/c1c2ccccc2cc2ccccc12	n	n	n
SMILES	D3 ag	Integrin act MD	D3 antag
COC(=O)[C@@]1(Cc2ccc(F)cc2)[C@H]2c3cc(C(=O)N(C)C)n(CCF)c3C[C@H]2CN1C(=O)c1ccccc1	n	x	n
Cc1ccc(S(=O)(=O)c2nc(NCCN(C)C)sc2Cl)cc1	n	n	-67.5
CCOC(=O)c1[nH]c(C)c(C(=O)NCc2cccc(OC)c2)c1C	n	x	x
Cc1cc(N2CCCC2)ccc1/C=C1\NC(=S)N(C)C1=O	n	n	n
CC(CCc1ccccc1)N1CCN(Cc2ccccc2)CC1 (stereo not given)	n	n	-87.1
COc1ccc([N+](=O)[O-])cc1NC(=O)CCN1CCN(c2ccccc2)CC1	75	n	n
O=C(Cc1ccccc1)N1CCc2ccccc21	n	n	n
COc1ccc(-c2cc3ccccc3n2CC(O)Cn2nc(C)cc2C)cc1 (stereo not given)	n	n	u
COc1ccccc1NS(=O)(=O)c1c(C)nc2sccn2c1=O	n	n	n
CCCC(=O)OCCNc1cc(SCc2ccco2)c2nonc2c1[N+](=O)[O-]	n	n	n
Cn1c(=O)c2c(nc(CN3CCN(C(c4ccccc4)c4ccccc4)CC3)n2CC(N)=O)n(C)c1=O	n	n	-50
Cc1ccn2c(Nc3ccccc3)c(-c3ccccn3)nc2c1	n	n	-74
CN(C)S(=O)(=O)c1ccc2oc(SCC(=O)NCC(F)(F)F)nc2c1	n	n	n
Cc1ccc(CNC(=O)CCS(=O)(=O)c2cc(Br)cc3c2N(C(=O)C2CC2)CC3)cc1	n	x	x
CCOC(=O)[C@]12CCCC=C1N(Cc1ccc3c(c1)OCO3)C(=O)[C@H](CC(=O)N1CCCC1)C2	n	x	n
Clc1cc(Br)ccc1OCCN1CCOCC1	n	n	u
CC1CN(C(=O)Nc2ccc(C(=O)NCCc3ccccc3Cl)cc2)c2ccccc2S1 (stereo not given)	n	x	x
c1ccc2c(c1)Cn1c-2nc2ccccc21	n	n	n
O=C(NCc1ccco1)C1CCN(S(=O)(=O)N2CCOCC2)CC1	n	n	n
NS(=O)(=O)c1ccc(N=Nc2c(-c3ccccc3)[nH]n(-c3nc(-c4ccccc4)cs3)c2=O)cc1	n	n	-65.9
Cc1ccc(OCCCC(=O)Nc2ccc(S(=O)(=O)Nc3ccccn3)cc2)cc1	n	n	n
CS(=O)(=O)c1ccccc1C(=O)N1CCN(Cc2ccccc2)CC1	n	u	n
Cc1cc(C(C)(C)C)cc(S(=O)(=O)Nc2cccc(C(=O)O)c2)c1C	n	n	n
CC(=O)Nc1ccc(NC(=O)C(C)OC(=O)c2ccccc2NS(=O)(=O)c2cccs2)cc1 (stereo not given)	n	n	n
CCCc1nc2ccccc2n1CCOC	n	n	n
SMILES	D3 ag	Integrin act MD	D3 antag
N#Cc1ccccc1Cn1cc(/C=N/Nc2ccc([N+](=O)[O-])cn2)c2ccccc21	n	n	-52.4
CC(/C=C1\SC(=S)N(NC(=O)c2ccc(C)cc2)C1=O)=C\c1ccccc1	n	n	-52
O=C(Cn1ncc(Cl)c(Cl)c1=O)Nc1ccc2c(c1)OCO2	n	n	u
Cc1cccc(-c2nc(S(=O)(=O)c3ccc(F)cc3)c(NCCCN3CCOCC3)o2)c1	n	n	-73
CNC(=S)NNC(=O)c1cccn(Cc2cccc(Cl)c2)c1=O	n	n	n
CCc1ccc(NS(=O)(=O)c2ccc(OC)c3ncccc23)cc1	n	n	n
O=C(c1ccco1)N1CCN(S(=O)(=O)c2ccc(Oc3ccccc3)cc2)CC1	n	n[7.66 µM]	n
Cn1cc(CN2CCCC(CO)(Cc3ccccc3)C2)c2ccccc21 (stereo not given)	n	n	-50.3
CCOC(=O)N1CCC(N2Cc3cccc(C(=O)NCc4ccc5c(c4)OCO5)c3C2=O)CC1	n	n	n
Oc1ccc(Cc2ccccc2)c2cccnc12	n	n	n
COc1ccc(NC(=O)CSc2nc3c(cc2C#N)CN(C)CC3)cc1	n	n	n
CCCCCSc1nnc2c(n1)OC(C)N(C(C)=O)c1ccccc1-2 (stereo not given)	n	n	-68.1
NC(=O)c1nc(Nc2ccccc2)sc1NC(=O)c1ccccc1Br	n	x	x
CSCCC(NC(=O)c1cccc(S(=O)(=O)N2CCN(C(C)=O)CC2)c1)c1nc2ccccc2[nH]1 (stereo not given)	n	n	n
COC[C@H]1CCCN1c1ccc2c(c1)O[C@H](COCc1ccccc1)CN([C@@H](C)c1ccccc1)S2(=O)=O	n	x	n
Cc1ccc(NC(=O)CSCC(=O)Nc2cccc3ncccc23)cc1	n	n	n

From PubChem
